PubChem BioAssay AID504333 (National Center for Advancing Translational Sciences (NCATS), 2011)
Hit rate of the full screen: of about 360,000 compounds, about 16,000 (4.4%) were called active. About 9% were inconclusive and are not listed. The call rests on the fitted dose curve; in most records, active means well fitted inhibition curve with a large enough effect; inconclusive means small, poorly fitted or top-dose-only effect; inactive means no such curve, though single readings can be large or run the other way. The full list was thinned out, with actives kept by preference.

Target: Bromodomain adjacent to zinc finger domain protein 2B (Homo sapiens) (UniProt Q9UIF8)
Sequence (Q9UIF8 whole entry, looked up, the tested form may be a part): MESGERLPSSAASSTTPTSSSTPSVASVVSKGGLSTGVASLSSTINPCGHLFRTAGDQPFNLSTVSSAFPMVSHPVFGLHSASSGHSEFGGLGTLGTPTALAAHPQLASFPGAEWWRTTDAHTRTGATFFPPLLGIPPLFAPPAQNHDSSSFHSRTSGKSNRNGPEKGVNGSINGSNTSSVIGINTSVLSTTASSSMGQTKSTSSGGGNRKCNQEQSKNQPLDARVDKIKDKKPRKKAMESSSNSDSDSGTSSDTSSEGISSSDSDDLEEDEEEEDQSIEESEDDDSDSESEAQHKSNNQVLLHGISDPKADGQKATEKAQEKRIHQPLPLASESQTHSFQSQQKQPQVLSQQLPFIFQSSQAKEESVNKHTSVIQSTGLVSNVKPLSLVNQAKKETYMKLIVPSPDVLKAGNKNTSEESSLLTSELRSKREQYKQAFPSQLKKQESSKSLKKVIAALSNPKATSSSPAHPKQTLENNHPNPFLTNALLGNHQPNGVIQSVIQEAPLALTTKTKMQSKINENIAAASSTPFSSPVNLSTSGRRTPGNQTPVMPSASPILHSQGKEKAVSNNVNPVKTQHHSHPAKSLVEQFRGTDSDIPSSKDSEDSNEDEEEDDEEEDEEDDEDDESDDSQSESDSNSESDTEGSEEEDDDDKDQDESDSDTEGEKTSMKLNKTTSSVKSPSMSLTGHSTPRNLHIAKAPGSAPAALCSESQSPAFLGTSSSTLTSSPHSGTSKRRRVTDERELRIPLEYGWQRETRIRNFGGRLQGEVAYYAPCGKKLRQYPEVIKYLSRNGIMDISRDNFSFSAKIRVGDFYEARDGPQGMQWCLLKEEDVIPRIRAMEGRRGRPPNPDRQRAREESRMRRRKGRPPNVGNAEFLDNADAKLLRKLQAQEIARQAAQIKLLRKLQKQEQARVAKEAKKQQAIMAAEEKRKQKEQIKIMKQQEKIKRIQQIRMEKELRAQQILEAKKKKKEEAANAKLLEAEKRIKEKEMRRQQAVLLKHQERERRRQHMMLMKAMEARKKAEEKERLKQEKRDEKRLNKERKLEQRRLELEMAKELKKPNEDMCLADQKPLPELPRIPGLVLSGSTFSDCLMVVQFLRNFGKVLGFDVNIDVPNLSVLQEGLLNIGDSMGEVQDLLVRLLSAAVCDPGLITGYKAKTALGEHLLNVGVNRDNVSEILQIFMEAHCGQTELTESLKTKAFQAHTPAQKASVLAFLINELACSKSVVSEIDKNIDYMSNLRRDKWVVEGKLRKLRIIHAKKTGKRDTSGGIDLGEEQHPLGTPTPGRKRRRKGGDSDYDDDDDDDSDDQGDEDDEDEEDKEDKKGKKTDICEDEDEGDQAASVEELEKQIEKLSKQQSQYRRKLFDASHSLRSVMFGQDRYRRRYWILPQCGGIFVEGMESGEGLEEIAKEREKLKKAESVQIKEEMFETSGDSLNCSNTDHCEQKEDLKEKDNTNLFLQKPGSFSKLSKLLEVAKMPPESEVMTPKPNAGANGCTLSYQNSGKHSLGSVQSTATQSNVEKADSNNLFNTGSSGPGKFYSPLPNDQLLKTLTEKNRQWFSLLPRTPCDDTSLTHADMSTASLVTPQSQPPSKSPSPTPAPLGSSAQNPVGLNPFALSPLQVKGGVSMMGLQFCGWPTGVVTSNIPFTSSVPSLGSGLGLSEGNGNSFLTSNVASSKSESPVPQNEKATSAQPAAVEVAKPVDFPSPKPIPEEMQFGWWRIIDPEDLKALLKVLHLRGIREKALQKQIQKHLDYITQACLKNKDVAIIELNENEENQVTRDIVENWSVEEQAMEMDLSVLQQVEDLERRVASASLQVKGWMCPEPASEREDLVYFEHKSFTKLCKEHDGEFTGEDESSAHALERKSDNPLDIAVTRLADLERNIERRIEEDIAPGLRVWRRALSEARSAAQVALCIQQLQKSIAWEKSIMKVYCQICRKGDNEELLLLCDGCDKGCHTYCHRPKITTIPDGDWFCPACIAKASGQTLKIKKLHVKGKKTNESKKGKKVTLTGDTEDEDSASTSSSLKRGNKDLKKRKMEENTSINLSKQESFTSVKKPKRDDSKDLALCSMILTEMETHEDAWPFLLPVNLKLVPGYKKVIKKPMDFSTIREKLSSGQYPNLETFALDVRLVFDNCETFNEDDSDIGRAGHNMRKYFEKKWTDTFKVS
Experiment: qHTS Assay for Inhibitors of BAZ2B; further: nearly all actives have a fitted effect of over 60% in size
Conditions: AlphaScreen BAZ2B-H3K14Ac peptide displacement; series mostly up to 114 µM; activity change, negative = inhibition: at the top concentration
Method in brief: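 Compounds, titrated to a top concentration of 110 uM, were incubated 30 min at room temperature with preformed BAZ2B/acetyl-K14 H3 peptide complex (50 nM each). Proximity signal was measured by AlphaScreen after 20 min with beads.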
On the % scale 0 is the no-effect control and ±100 the full control effect; potency means the concentration at half of the fitted maximal effect.

Compound	activity change, negative = inhibition	Potency
CCOc1ccc(Nc2ncnc3scc(-c4ccc(OC)cc4)c23)cc1	-2.31% (inactive)	–
CN(C)c1ccc(N/C=C/C(=O)C(F)(F)F)cc1	–	28.2 µM (active)
Cc1ccc2nc(-c3ccc(Br)cc3)cn2c1	-16% (inactive)	–
CN(CCOc1ccccc1)C(=O)c1cc(-c2ccco2)nc2ccccc12	–	44.7 µM (active)
CCOC(=O)c1ccc(NC(=O)c2csc3c2CCCCC3)cc1	-0.642% (inactive)	–
CCOC(=O)c1scc(-c2ccccc2)c1S(=O)(=O)Nc1ccccc1F	7.14% (inactive)	–
CSc1nc(-c2ccco2)nn1C(=O)CCc1ccccc1	-5.3% (inactive)	–
Cc1ccc(S(=O)(=O)N(CC(=O)Nc2ccc(Cl)cc2Cl)c2ccccc2C)cc1	-13.1% (inactive)	–
COC(C(=O)Nc1ccc(C(C)=O)cc1)c1ccccc1 (centres undefined)	6.93% (inactive)	–
CCOc1ccc(C(=O)Nc2nccs2)cc1[N+](=O)[O-]	6.29% (inactive)	–
COc1ccc(CCNC(=O)c2cc(=O)c3c(C)cc(C)cc3o2)cc1OC	-3.78% (inactive)	–
C=CCO/N=C/C1=C(O)C(C(=O)OC)C(C)(C)CC1=O (centres undefined)	–	39.8 µM (active)
Cc1ccc(S(=O)(=O)c2cn(Cc3ccccc3)c3cc(N4CCCC4)c(F)cc3c2=O)c(C)c1	4.01% (inactive)	–
COc1ccc(N2C(=O)CSC23C(=O)N(Cc2cccc(F)c2)c2ccccc23)cc1Cl (centres undefined)	-22.3% (inactive)	–
O=C(N/N=C/c1ccccn1)C12CC3CC(CC(C3)C1)C2	4.49% (inactive)	–
O=C(CNC(=O)c1ccc2ccccc2c1)Nc1ncccc1O	–	50.1 µM (active)
O/N=C1\CC2(Cc3nonc31)OCCO2	11.3% (inactive)	–
COc1ccc(OC)c(NC(=O)CSC2=Nc3ccccc3C3=NC(CC(=O)NCCc4ccccc4)C(=O)N23)c1 (centres undefined)	-15.3% (inactive)	–
CCOC(=O)c1ccc(NC(=O)CC2C(=O)N(c3ccccc3)C(=O)N2Cc2cccs2)cc1 (centres undefined)	-17.8% (inactive)	–
O=C(Nc1cc(C(F)(F)F)ccc1Cl)c1ccc2c(c1)CCN2S(=O)(=O)c1ccccc1	-1.09% (inactive)	–
c1ccc(CSc2nnc(-c3ccco3)c(-c3ccco3)n2)cc1	–	20 µM (active)
CCOC(=O)c1ccccc1NC(=O)CSc1nc2ccccc2c(=O)[nH]1	-4.86% (inactive)	–
CCn1ccnc1CN1CCCC(C(=O)c2ccc3c4c(cccc24)CC3)C1 (centres undefined)	–	50.1 µM (active)
Cc1c(Cl)cccc1NC(=O)c1noc2c1CCCC2	30% (inactive)	–
COc1ccccc1NC(=O)c1sc2nc(C)c(C(=O)Nc3ccc(Cl)cc3)c(-c3ccc(Br)cc3)c2c1N	-20.6% (inactive)	–
CC(=O)NCC(=O)N1CCCC(C(=O)c2ccc3c4c(cccc24)CC3)C1 (centres undefined)	-9.91% (inactive)	–
COc1ccc(-c2cc(-c3nc(-c4cc(OC)c(OC)c(OC)c4)no3)[nH]n2)c(OC)c1	-1.15% (inactive)	–
O=S(=O)(NC1CCCCC1N1CCN(c2ccccc2F)CC1)c1ccccc1 (centres undefined)	-10.1% [at 57.1 µM] (inactive)	–
CCc1ccc(NC(=O)CCS(=O)(=O)c2cc3c(cc2Cl)NC(=O)CO3)cc1	-4.74% (inactive)	–
